The values below come from PubChem BioAssay (NCI).

This is part of a sample that, as a whole, favours compounds with a hit. Of some 83,000 tested, about 20% had one in any assay.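 Treatment: one concentration, 48 hours, 96-well format. Scoring: percent growth, with anything below 10 considered active.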 Values without a mark were called inactive. Active and inactive are the calls of the source.

This assay deals with HOP-92 NSCLC. The assay can be described thus: NCI-60 one-dose screen, 48 h (100 = growth as untreated, 0 = no growth, -100 = all killed). Particulars: 10 µM unless noted.
`O=Nc1c(O)ccc2ccccc12.O=Nc1c(O)ccc2ccccc12.O=Nc1c([O-])ccc2ccccc12.[Fe+3]`: the growth is 94.5%.

Turning to `COc1cccc(C(=O)Cn2cc(/C=C(\C#N)S(=O)(=O)c3ccccc3)c3ccccc32)c1`, the growth was 68.8%. Take `CC(=O)O[C@@H]1/C=C/C(=O)N[C@@H](C)CCC/C=C/[C@@H]2CCC[C@H]21`: the growth was 92.9%. `CC(C)(C)c1ccc(C2CC(=O)C3=C(C2)Nc2ccccc2N(C(=O)c2ccccc2Cl)C3c2ccc(F)cc2)cc1` (stereo not drawn): the growth was 58.5%.

With `O=C1/C=C/[C@@H](O)[C@@H]2C[C@@H](O)C[C@H]2/C=C/CCCCO1`, the growth was -3.95% (active). `CN1CCN(c2nc(Nc3ccc(O)cc3)nc3ccccc23)CC1`: the growth was 89.6%. With `O=C(NN1C(=O)CSC1c1ccc(Cl)cc1)c1[nH]c2ccc(F)cc2c1-c1ccccc1` (stereo not drawn), the growth is 46.5%. For `CSc1nc2c(c(=O)n1C)N=C1c3ccccc3C(=O)C1C(c1ccccc1)N2` (stereo not drawn), the growth is 28.7%. `CCCC(=O)CC(C)=O.CCCC(=O)CC(C)=O.[Cu]`: the growth is 96.5%.

For the molecule `N#C/C(=C\c1c(-c2ccccc2)[nH]c2ccccc12)S(=O)(=O)c1ccccc1`, the growth is 53%.

Consider `O=C(Nc1ccc(Cl)cc1)c1cc2ccccc2cc1OP(=O)(O)O`, for which the growth is -24% (active). For `COc1ccc(/C=C2\N=C(c3ccccc3)N(c3ccc(-c4nc5ccc(C)cc5s4)cc3)C2=O)cc1`, the growth is 82.4%.

As to `CSc1nc2c(c(=O)[nH]1)N=C1c3ccccc3C(=O)C1C(c1ccccc1)N2` (stereo not drawn), the growth was 59.5%.
